Data taken from paper PMC12136788.
Substitutions are numbered along the chain they refer to. The full ranking holds about 24,000 sequences; the median of “enrichment r” is about 0.99, and the highest 2% start at about 3.7. Shown is part of a subset that was picked to be rich in the highest values.

T1: UNK ZnF1-3 (human, UniProt Q9C0B0 31-174)
T1 sequence: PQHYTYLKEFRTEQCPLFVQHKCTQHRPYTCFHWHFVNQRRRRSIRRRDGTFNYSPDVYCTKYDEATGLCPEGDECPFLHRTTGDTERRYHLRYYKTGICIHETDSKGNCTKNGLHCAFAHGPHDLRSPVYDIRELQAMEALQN

B1: 55347689_55347809_2221_3pUTR_ENSMUSG00000021488_ENSMUST00000099490|mouse|control|control (ssRNA)
RNA: GGGAGUUCUACAGUCCGACGAUCACUCAGCAGUUUCAGGCUCCAUUGUCUUGGUAGAACCCAUUAAAUGGUCUGCAUGGGAAUUAGUAAUGAGGGAUUUCUGUUUCUCUUUUAUCCUGUUUGUGACAGGAUAUCUAGAAUACUCAACAGAGGAUUGAGCAUCA
B2: chr3:122152592:122152593:-_ENSG00000114030_ENST00000344337|hu_mus|motif|central (ssRNA)
RNA: GGGAGUUCUACAGUCCGACGAUCAUUUGUGAUGGCCCAAGCAGCUUCCUUCCUUGUCCGGAACUCUGCUGUUUGCAAUAUACGGAUAAGAGCUGGGAACAUGUUAGCAUCUAUCACAGUCUGGAUCUGUGCCCUAUUUCCAGCCAACAGAGGAUUGAGCAUCA
B3: chr17:60770872:60770873:+_ENSG00000011028_ENST00000303375|hu_hu|hu_hu_hu_mus_True|28_68 (ssRNA)
RNA: GGGAGUUCUACAGUCCGACGAUCUCUUUAAAAAAAAAAAAAAAAAGACAAACAAUAAUAGCACAUUAUUUAAAAAAAGAACUACAAUAGAGGGUCCGCUUUGAGUUGUCCAUGUUCUCGUCCUGCACUGGGACACGGGGACUGCAACAGAGGAUUGAGCAUCA
B4: chr17:60770872:60770873:+_ENSG00000011028_ENST00000303375|hu_hu|hu_hu_hu_mus_True|1_38 (ssRNA)
RNA: GGGAGUUCUACAGUCCGACGAUCUCUUUAAAAAAAAAAAAAAAAAGACAAACAAUAAUAGCACAUUUCGAGAAUCAAGAACUACAAUAGAGGGUCCAUGUCUUCGAUUUGUUCACAUCGUCCUGCACUGGGACACGACCAGGACAACAGAGGAUUGAGCAUCA
B5: chr17:60770872:60770873:+_ENSG00000011028_ENST00000303375|hu_hu|hu_hu_hu_mus_True|1_18 (ssRNA)
RNA: GGGAGUUCUACAGUCCGACGAUCUCUUUAAAAAAAAAAAAAAAAAGACAAACAAUAAUAGCACAUUUCGAGAAUCAAGAACUACAAUAGAGGGUCCGCUUUGAGUUUUUGUUCACAACAUUGUCCCCUGGGACACGACCAGGACAACAGAGGAUUGAGCAUCA
B6: chr17:60770872:60770873:+_ENSG00000011028_ENST00000303375|hu_hu|hu_hu_hu_mus_True|68_68 (ssRNA)
RNA: B3 RNA with G107U, C109U, C110G, A111U, G113C, U114A, U115C, C116A
B7: chr17:60770872:60770873:+_ENSG00000011028_ENST00000303375|hu_hu|hu_hu_hu_mus_True|18_68 (ssRNA)
RNA: GGGAGUUCUACAGUCCGACGAUCUCUUUAAAAAAAAAAAAAAAAAGACAAACAAUAAUAGCACAUUAUUUAAAAAAAGAACUACAAUAGAGGGUCCGCUUUGAGUUUUUGUUCACAACAUUGUCCCCUGGGACACGGGGACUGCAACAGAGGAUUGAGCAUCA
B8: chr17:60770872:60770873:+_ENSG00000011028_ENST00000303375|hu_hu|hu_hu_hu_mus_True|58_68 (ssRNA)
RNA: B7 RNA with A77U, G78C, A86G, A117U, A119G, U121C, G122C, C124G, C126A
B9: chr17:60770872:60770873:+_ENSG00000011028_ENST00000303375|hu_hu|hu_hu_hu_mus_True|1_68 (ssRNA)
RNA: GGGAGUUCUACAGUCCGACGAUCUCUUUAAAAAAAAAAAAAAAAAGACAAACAAUAAUAGCACAUUAUUUAAAAAAAGAACUACAAUAGAGGGUCCGCUUUGAGUUUUUGUUCACAUCGUCCUGCACUGGGACACGACCAGGACAACAGAGGAUUGAGCAUCA
B10: chrX:71482573:71482574:-_ENSMUSG00000031328_ENSMUST00000144429|mus_hu|FALSE|FALSE (ssRNA)
RNA: GGGAGUUCUACAGUCCGACGAUCCUGCCACUGAGAAAGGGCUCUUAGGGAUGGGAUCCCCUCCAUAAGUGACAUUGACGCCUACUGGACCCUGCUGGACAGGCGUGUACUUGACUGUGUAGGUGUUGUCAUGGUGGUCGAUGACAACAGAGGAUUGAGCAUCA
B11: chr6:38652254:38652255:-_ENSG00000124767_ENST00000373365|hu_hu|hu_hu_hu_mus_False|18_28 (ssRNA)
RNA: GGGAGUUCUACAGUCCGACGAUCCGAGAACUUCAUAGCAGGGAAGUCAAGCUUCUGCAGGAGGGUCAGUCCAAGAACCCUCGUAUAAAAAUCCAGGGACUUCUUAGGAUCCUUCACUCGUAGCAUGGUUUGCUGCAGUAGAAACAACAGAGGAUUGAGCAUCA
B12: chr18:67804014:67804015:+_ENSMUSG00000024537_ENSMUST00000025418|mus_hu|FALSE|FALSE (ssRNA)
RNA: GGGAGUUCUACAGUCCGACGAUCACAAUCGGUAUAGAAGUAACCAAUCUUAGACAUAUUCAGUGUAGAAAUAAUCAGAUCCAUUGCAAGCUGGCCAACAUUUCCAACAGAUACUGCUGGCCUGAAGAUGGGAGUGGAGAGGGACAACAGAGGAUUGAGCAUCA
B13: 58380664_58380784_167_CDS_ENSMUSG00000075700_ENSMUST00000107924|mouse|control|control (ssRNA)
RNA: GGGAGUUCUACAGUCCGACGAUCCUUGAGCAGCGGCCCGGUGGCGUACUGCAUCUUUAAUCUCUUGCUGGGCACGCCGCCCAGGUUGGCAGAGGCCUCGCUGCGGACCACCGCCGACGCCGCCACCAGCAGAAGCAGCAGGAGCAACAGAGGAUUGAGCAUCA
B14: 5649169_5649289_955_CDS_ENSG00000160633_ENST00000592224|human|control|control (ssRNA)
RNA: GGGAGUUCUACAGUCCGACGAUCACAGUCCGUCCUCUCGCCAUCGCCUGGCUGCUCCGCGGGCUCCCUUUUCACUACCGCUAACAGGCUGUCUGCCUUGCUCGACUGAGCGUGUGCUGUUGACUCGCUGGCCAAAUCUAAAUCCAACAGAGGAUUGAGCAUCA
B15: chr14:53325254:53325255:-_ENSG00000073712_ENST00000341590|hu_hu|FALSE|FALSE (ssRNA)
RNA: GGGAGUUCUACAGUCCGACGAUCAACCACUUUGCAAUCUACUUCAGUACAAAUGAAGGACAAUCGUACUUCAUCUGCAAACUCUACGGUGACCAUUUUGAUUUCCCAGUUGACAUUCCACUGUUUCAUGUUGCUGAAACGCCACAACAGAGGAUUGAGCAUCA
B16: 93044292_93044412_1315_3pUTR_ENSMUSG00000027217_ENSMUST00000111265|mouse|control|control (ssRNA)
RNA: GGGAGUUCUACAGUCCGACGAUCAGGAACAGCUGGUCCCAGGCCAGCCCUAGGUCCUUGUAGAGCCCAUGCCCCUUGCUUUAGAGCCUAGGUGAGGCCCCUUCAUGUCUGUCUUUUUUGUUUGUUUGUUUGUUUAUUUAAAAACAACAGAGGAUUGAGCAUCA
B17: chr1:235505951:235505952:+_ENSG00000152904_ENST00000391855|hu_mus|motif|central (ssRNA)
RNA: GGGAGUUCUACAGUCCGACGAUCUUUGUAGGCUUUAGCUUCAAGCUCUCUAAGAGUGUGUCGAGUGUAUGCAAAAGAACCGGCAUCCUCCAGGUACUGCACACAAUACUUUUUAAUAUCUAUAUUCUCUGUUCUCUGGCGCAGCAACAGAGGAUUGAGCAUCA
B18: 52190027_52197400_608_3pUTR_ENSMUSG00000020402_ENSMUST00000102758|mouse|control|control (ssRNA)
RNA: GGGAGUUCUACAGUCCGACGAUCGUUGAUGUGCUCCCUCUUGUACCCUGUCUUGAUUUUAGCAUUUUUUUUCCCAGUGUUCGGCGAGAAUGACGAAUCAAAGGUGAGCUUCAGUCCACGAGCAAGCUGGUCUUCCACAGUGAUCAACAGAGGAUUGAGCAUCA
B19: chr17:60770872:60770873:+_ENSG00000011028_ENST00000303375|hu_hu|hu_hu_hu_mus_True|68_78 (ssRNA)
RNA: GGGAGUUCUACAGUCCGACGAUCUCUUUAAAAAAAAAAAAAAAAAGACAAACAAUAAUAAUGGCACAUUUAAAAAAAGAACUACAAUAGAGGGUCCGCUUUGAGUUUUUGUUCACAUCGUCCUGCACUGGGACACGGGGACUGCAACAGAGGAUUGAGCAUCA
B20: chr17:60770872:60770873:+_ENSG00000011028_ENST00000303375|hu_hu|hu_hu_hu_mus_True|68_88 (ssRNA)
RNA: GGGAGUUCUACAGUCCGACGAUCUCUUUAAAAAAAAAAAAAAAAAGUUUAAAAACAAUAGCACAUUAUUUAAAAAAAGAACUACAAUAGAGGGUCCGCUUUGAGUUUUUGUUCACAUCGUCCUGCACUGGGACACGGGGACUGCAACAGAGGAUUGAGCAUCA
B21: chr17:60770872:60770873:+_ENSG00000011028_ENST00000303375|hu_hu|hu_hu_hu_mus_True|48_68 (ssRNA)
RNA: B20 RNA with U47A, U48C, U49A, A52C, C55U, U87A, A88G, G89A, G91A, U94G
B22: 71650973_71651093_4703_CDS_ENSG00000075292_ENST00000264447|human|control|control (ssRNA)
RNA: GGGAGUUCUACAGUCCGACGAUCGUAAUCCAGUUUAGAAAGCUUGCCUUGCAGGGCUGAGAUCCUUCCACUGCCUCCUCUGGUAAGACUGCUCUGAGUAGGUUUGAAUUUACUGCUGCUUUCUGCCAAGCCUGACCUGGCACUCAACAGAGGAUUGAGCAUCA

Biological target: T1, UNK ZnF1-3
Assay: nsRBNS (natural sequence RNA bind-n-seq); RBNS binding buffer (assumed for nsRBNS): 25 mM Tris pH 7.5, 150 mM KCl, 3 mM MgCl2, 0.01% Triton X-100, 500 ug/ml BSA, 20 U/ml SUPERase-In, 4 C; UNK is unkempt and MSI1 is Musashi-1; names of the RNAs are library labels; protein concentration not given here; high values mean tight binding

Q: With B1 as the binder, how does the binding signal read?
A: The binding signal was 0.567 enrichment R.

Q: How did the binding signal turn out when B2 was run?
A: The binding signal was 0.808 enrichment R.

Q: For B3, which binding signal is on record?
A: Its binding signal is 4.92 enrichment R.

Q: B4 was tested. Which binding signal did it give?
A: The binding signal was 2.39 enrichment R.

Q: For B5, which binding signal is on record?
A: Its binding signal is 3.43 enrichment R.

Q: Which binding signal does the source give for B6 here?
A: The binding signal was 4.87 enrichment R.

Q: Which binding signal does the source give for B7 here?
A: Its binding signal is 4.47 enrichment R.

Q: With B8 as the binder, how does the binding signal read?
A: The binding signal was 4.95 enrichment R.

Q: For B9, which binding signal is on record?
A: The binding signal was 3.57 enrichment R.

Q: With B10 as the binder, how does the binding signal read?
A: The binding signal was 0.8 enrichment R.

Q: For B11, which binding signal is on record?
A: The binding signal was 0.508 enrichment R.

Q: B12 was tested. Which binding signal did it give?
A: Its binding signal is 1.13 enrichment R.

Q: How did the binding signal turn out when B13 was run?
A: The binding signal was 0.563 enrichment R.

Q: B14 was tested. Which binding signal did it give?
A: The binding signal was 0.689 enrichment R.

Q: How did the binding signal turn out when B15 was run?
A: The binding signal was 0.398 enrichment R.

Q: Which binding signal does the source give for B16 here?
A: Its binding signal is 0.554 enrichment R.

Q: Which binding signal does the source give for B17 here?
A: Its binding signal is 1.14 enrichment R.

Q: Which binding signal does the source give for B18 here?
A: Its binding signal is 0.961 enrichment R.

Q: How did the binding signal turn out when B19 was run?
A: The binding signal was 5.39 enrichment R.

Q: How did the binding signal turn out when B20 was run?
A: Its binding signal is 6.65 enrichment R.

Q: B21 was tested. Which binding signal did it give?
A: The binding signal was 5.29 enrichment R.

Q: Which binding signal does the source give for B22 here?
A: Its binding signal is 0.641 enrichment R.
